The campaign covered roughly 5,500 compounds. About 2,000 (36%) were called active. Another 18% or so got no clear call; they are omitted. The list shows a part of the results. Values without a mark were called inactive. No stated cut-off is given here; in the data, active means normalized growth mostly below about 0.91 (no sharp cut-off); inconclusive means no clear call, values can overlap the other calls; inactive means mostly above about 0.92.
Experiment: chemical genetic growth profiling, strain panel (AID 1159580);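 further: tested at 20 µM; growth read once vehicle control cultures reached saturation at 30 °C; 1 = growth at the plate median or of vehicle wells; lower values mean less growth of the strain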
Details: S. cerevisiae deletion strains, growth OD

`CC1(C)CC2C1CC[C@]1(C)CCC3C(C(=O)O)CC(=O)O[C@@]32C1` (stereo partly drawn) gave a normalized growth (locus YAL021C, strain ccr4, active compounds read low) of 1.07, a normalized growth (locus YAL026C, strain drs2, active compounds read low) of 1.07 and a normalized growth (locus YAL030W, strain snc1, active compounds read low) of 1.04. It also gave a normalized growth (locus YBL061C, strain skt5, active compounds read low) of 1.03, a normalized growth (locus YBR009C, strain hhf1, active compounds read low) of 1.03 and a normalized growth (locus YBR023C, strain chs3, active compounds read low) of 1.02. It also gave a normalized growth (locus YBR171W, strain sec66, active compounds read low) of 1.07, a normalized growth (locus YBR231C, strain swc5, active compounds read low) of 1.06 and a normalized growth (locus YBR279W, strain paf1, active compounds read low) of 1.01. For the same molecule, the normalized growth (locus YCL011C, strain gbp2, active compounds read low) was 1.03, the normalized growth (locus YCL016C, strain dcc1, active compounds read low) was 1.06 and the normalized growth (locus YCL061C, strain MRC1, active compounds read low) was 1.03. The normalized growth (locus YCR088W, strain abp1, active compounds read low) was 1.03, the normalized growth (locus YDL005C, strain med2, active compounds read low) was 1.04 and the normalized growth (locus YDL040C, strain nat1, active compounds read low) was 1.05. It also gave a normalized growth (locus YDR001C, strain nth1, active compounds read low) of 1.04, a normalized growth (locus YDR069C, strain doa4, active compounds read low) of 1.06 and a normalized growth (locus YDR137W, strain rgp1, active compounds read low) of 1.04. For the same molecule, the normalized growth (locus YDR159W, strain sac3, active compounds read low) was 1.05, the normalized growth (locus YDR195W, strain ref2) was 1.06 and the normalized growth (locus YDR297W, strain sur2, active compounds read low) was 1.05. For the same molecule, the normalized growth (locus YDR334W, strain swr1, active compounds read low) was 1.09, the normalized growth (locus YDR335W, strain msn5, active compounds read low) was 1.15 [resistant] (active) and the normalized growth (locus YDR392W, strain spt3, active compounds read low) was 1.14. The normalized growth (locus YEL003W, strain gim4, active compounds read low) was 1.02, the normalized growth (locus YEL037C, strain rad23, active compounds read low) was 1.06 and the normalized growth (locus YEL061C, strain CIN8 (second series), active compounds read low) was 1.04. For the same molecule, the normalized growth (locus YER015W, strain faa2, active compounds read low) was 1.02, the normalized growth (locus YER016W, strain bim1, active compounds read low) was 1.04 and the normalized growth (locus YER111C, strain swi4, active compounds read low) was 1.01. The normalized growth (locus YER155C, strain BEM2 (second series), active compounds read low) was 1.04, the normalized growth (locus YFR010W, strain ubp6, active compounds read low) was 1.09 and the normalized growth (locus YGL167C, strain pmr1, active compounds read low) was 1.05. For the same molecule, the normalized growth (locus YGL173C, strain kem1, active compounds read low) was 1.03, the normalized growth (locus YGL227W, strain vid30, active compounds read low) was 1.02 and the normalized growth (locus YGL240W, strain doc1, active compounds read low) was 1.06. The normalized growth (locus YGL253W, strain hxk2, active compounds read low) was 1.06, the normalized growth (locus YHR013C, strain ard1, active compounds read low) was 1.05 and the normalized growth (locus YHR027C, strain rpn1, active compounds read low) was 1.03. It also gave a normalized growth (locus YHR030C, strain SLT2, active compounds read low) of 1, a normalized growth (locus YHR079C, strain IRE1, active compounds read low) of 1 and a normalized growth (locus YHR142W, strain chs7, active compounds read low) of 1.05. The normalized growth (locus YJL092W, strain hpr5, active compounds read low) was 1.07, the normalized growth (locus YJL095W, strain BCK1 (second series), active compounds read low) was 1.04 and the normalized growth (locus YJL095W, strain BCK1, active compounds read low) was 0.99. For the same molecule, the normalized growth (locus YJL115W, strain asf1, active compounds read low) was 1.06, the normalized growth (locus YJL129C, strain trk1, active compounds read low) was 1.09 and the normalized growth (locus YJL154C, strain vps35, active compounds read low) was 1.05. The normalized growth (locus YJL164C, strain tpk1, active compounds read low) was 1.02, the normalized growth (locus YJL166W, strain qcr8, active compounds read low) was 1.05 and the normalized growth (locus YJL187C, strain SWE1, active compounds read low) was 1.03. It also gave a normalized growth (locus YJR066W, strain TOR1, active compounds read low) of 0.942, a normalized growth (locus YKL160W, strain elf1, active compounds read low) of 1.05 and a normalized growth (locus YKR026C, strain gcn3, active compounds read low) of 1.02. It also gave a normalized growth (locus YKR091W, strain srl3, active compounds read low) of 1.04, a normalized growth (locus YLL001W, strain dnm1, active compounds read low) of 1.07 and a normalized growth (locus YLL026W, active compounds read low) of 1.01. The normalized growth (locus YLL041C, strain sdh2, active compounds read low) was 1.01, the normalized growth (locus YLR027C, strain aat2, active compounds read low) was 1.04 and the normalized growth (locus YLR113W, strain HOG1, active compounds read low) was 0.98. The normalized growth (locus YLR221C, strain rsa3, active compounds read low) was 1.02, the normalized growth (locus YLR258W, strain gsy2, active compounds read low) was 1.1 [resistant] (active) and the normalized growth (locus YLR262C, strain YPT6 (second series), active compounds read low) was 1.07. For the same molecule, the normalized growth (locus YLR320W, strain mms22, active compounds read low) was 1.05, the normalized growth (locus YLR342W, strain FKS1, active compounds read low) was 1.02 and the normalized growth (locus YLR357W, strain rsc2, active compounds read low) was 1.13. For the same molecule, the normalized growth (locus YLR370C, strain arc18, active compounds read low) was 1.03, the normalized growth (locus YLR384C, strain iki3, active compounds read low) was 1.01 and the normalized growth (locus YML120C, strain ndi1, active compounds read low) was 1.04. The normalized growth (locus YMR058W, strain fet3, active compounds read low) was 1.03, the normalized growth (locus YMR125W, strain sto1, active compounds read low) was 1.06 and the normalized growth (locus YMR129W, active compounds read low) was 1.05. It also gave a normalized growth (locus YMR205C, strain PFK2, active compounds read low) of 1.04, a normalized growth (locus YMR231W, strain pep5, active compounds read low) of 1.03 and a normalized growth (locus YNL071W, strain lat1, active compounds read low) of 1.04. It also gave a normalized growth (locus YNL183C, strain NPR1, active compounds read low) of 0.931, a normalized growth (locus YNL209W, strain ssb2, active compounds read low) of 1.01 and a normalized growth (locus YNL322C, strain KRE1 (second series), active compounds read low) of 1.02. For the same molecule, the normalized growth (locus YNR049C, strain mso1, active compounds read low) was 1.05, the normalized growth (locus YOR001W, strain rrp6, active compounds read low) was 1.06 and the normalized growth (locus YOR070C, strain gyp1, active compounds read low) was 1.14 [resistant] (active). The normalized growth (locus YOR080W, strain dia2, active compounds read low) was 1.1 [resistant] (active), the normalized growth (locus YOR083W, strain WHI5, active compounds read low) was 1.08 and the normalized growth (locus YOR106W, strain vam3, active compounds read low) was 1.05. For the same molecule, the normalized growth (locus YOR231W, strain MKK1, active compounds read low) was 0.985, the normalized growth (locus YOR265W, strain rbl2, active compounds read low) was 1.05 and the normalized growth (locus YOR270C, strain vph1, active compounds read low) was 1.14. The normalized growth (locus YOR290C, strain snf2, active compounds read low) was 1.18 [resistant] (active), the normalized growth (locus YPL051W, strain arl3, active compounds read low) was 1.03 and the normalized growth (locus YPL078C, strain atp4, active compounds read low) was 1.07. For the same molecule, the normalized growth (locus YPL106C, strain sse1, active compounds read low) was 1.11, the normalized growth (locus YPL240C, strain hsp82, active compounds read low) was 1.02 and the normalized growth (locus YPL256C, strain CLN2, active compounds read low) was 0.967.

— PubChem BioAssay AID1159580 (chemical genetic matrix, 2015)
